Experimental data: PubChem BioAssay AID463173 (ICCB-Longwood Screening Facility, Harvard Medical School, 2010)
The whole screen tested about 52,000 compounds, of which about 4,300 (8.3%) were called active. The sample holds actives, similar compounds and a random draw of the others, so the mix is not that of the screen. No stated cut-off is given here; in the data, active means survival mostly below about 52% (no sharp cut-off); inactive means mostly above about 56%.

These compounds were tested on DeltatarO mutant (assay: S. aureus survival, RN4220 and DeltatarO strains – OD600, teichoic acid synthesis inhibitors, primary screen (AID 463173)). Details: S. aureus RN4220 wild type/DeltatarO growth, OD600, 18 h, stronger effect = lower value, screened at 18.75 µg/mL (by protocol).

SMILES | survival
CCCCN1C(=O)C(O)(CC(=O)c2ccc(C(C)(C)C)cc2)c2ccccc21 (stereo not given) | 28% (inactive)
CCOc1ccc(Nc2c(S(=O)(=O)c3ccc(C)cc3)cnc3ccccc23)cc1 | 43% (active)
CC1CCc2nc3ncn(Cc4ccc(Cl)cc4)c(=O)c3cc2C1 (stereo not given) | 85% (inactive)
NC(=O)COc1cccc(-n2cnnn2)c1 | 63% (inactive)
Cc1ccc(S(=O)(=O)N(CC(=O)Nc2c(C)cccc2C)c2cccc(Cl)c2)cc1 | 46% (active)
COc1ccc(-n2c(-c3ccccc3F)nc3c(cnn3-c3ccc(C)cc3)c2=O)cc1 | 80% (inactive)
COc1ccc(C(=O)NNc2ncnc3c2cnn3-c2ccc(C)cc2C)cc1 | 0% (active)
COc1cc(OC)c(NS(=O)(=O)c2cc3c(cc2C)NC(=O)CO3)cc1Cl | 88% (inactive)
CCCCCn1c(=O)[nH]c2cc(C(=O)NCc3ccc(Cl)cc3)ccc2c1=O | 71% (inactive)
CC(C)NC(=O)CSc1nc(-c2ccco2)cc(C(F)(F)F)n1 | 64% (inactive)
C=CCn1c(SCC(=O)c2cccs2)nc2sc(C)cc2c1=O | 93% (inactive)
Cc1ccc(C(=O)NCCSc2c[nH]c3ccccc23)cc1C | 46% (active)
COCCCn1c(=N)c(S(=O)(=O)c2ccccc2)cc2c(=O)n3cc(C)ccc3nc21 | 68% (inactive)
O=C(NCc1ccccc1Cl)NCc1noc2ccccc12 | 45% (inactive)
COc1ccc(S(=O)(=O)c2cn(C)c3cc(N4CCCCCC4)c(F)cc3c2=O)cc1 | 86% (inactive)
O=C(CN1C(=O)COc2ccc(S(=O)(=O)N3CCOCC3)cc21)N1CCN(c2ccccc2)CC1 | 116% (inactive)
CCc1ccc(OC(C)c2nc(-c3ccc(-n4cccc4)cc3)no2)cc1 (stereo not given) | 48% (inactive)
COc1ccc(CCNC(=O)CCc2cn(Cc3ccc(C)cc3)c3ccccc23)c(OC)c1OC | 52% (inactive)
Cc1cc(SCC(=O)NCc2ccccc2Cl)nc(=O)[nH]1 | 96% (inactive)
CNC(=O)c1c(NC(=O)c2nc(SCc3ccc(C)cc3)ncc2Cl)sc2c1CCCC2 | 37% (active)
O=C(Cn1cc(SCc2ccccc2F)c2ccccc21)N1CCCCCC1 | 73% (inactive)
S=c1oc(-c2ccccc2)nn1CNc1ccccc1 | 83% (inactive)
COC(=O)Cn1c(C2CC(=O)N(c3c(C)cccc3C)C2)nc2ccccc21 (stereo not given) | 58% (inactive)
Cc1ccc(CNC(=O)C(=O)NCC(c2cccnc2)N2CCN(c3ccc(F)cc3)CC2)cc1 (stereo not given) | 73% (inactive)
COc1ccc(CCNC(=O)C(=O)NCC(c2cccs2)S(=O)(=O)c2ccc(C)cc2)cc1 (stereo not given) | 69% (inactive)
